Laboratory results published in PubChem BioAssay (NCI).
The panel holds about 83,000 compounds, 20% with a hit somewhere; the sample as a whole holds those more often.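 96-well plates, one dose, 48 hours. Percent growth reported; active if below 10.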 A number with no mark means an inactive call. Calls of active or inactive are those of the source. Where a SMILES comes first, the peptide text is derived from it. Bridges are numbered along the chain shown (N, C = ends). [ ]: non-standard residue; d: D form. The star is where a group is joined. ξ: configuration not given here. ξNMePhe(4-NMe2) = CNC(Cc1ccc(N(C)C)cc1)C(=O)O; Picolinoyl(3-OH) = O=C(c1ncccc1O)*; ξPip(4-oxo) = O=C1CCNC(C(=O)O)C1; Phg = N[CH](C(=O)O)c1ccccc1; Abu = CC[CH](N)C(=O)O

These compounds were tested on ACHN renal (assay: NCI-60 one-dose screen, 48 h (100 = growth as untreated, 0 = no growth, -100 = all killed)). Conditions: 10 µM.
CC1=CC(=O)c2ccccc2C1=O gave a growth of 95.2%.
CCOC(=O)C(O)C(O)C(=O)OCC (stereo not drawn) showed a growth of 109%.
For Oc1ccc(Cc2ccccc2)c2cccnc12, the growth was 11.5%.
For CC1CCCC(CC(N)=O)CC1 (stereo not drawn), the growth was 103%.
With COc1cc(C(N)=O)cc(OC)c1OC the growth was 105%.
Compound Cc1ccc(/C(C#N)=C/c2ccc3c(c2)OCO3)cc1 has a growth of 95.3%.
With O=C(O)C(Cc1ccccc1)C(=O)O the growth was 111%.
O=C1N(C[P+](c2ccccc2)(c2ccccc2)c2ccccc2)CCCN1C[P+](c1ccccc1)(c1ccccc1)c1ccccc1 was tested, and the growth was 97.1%.
Work on N/N=C(/Cc1ccccc1)NNC(N)=S yielded a growth of 104%.
Work on COc1ccc(C)cc1OC yielded a growth of 115%.
O=[N+]([O-])c1cccc(N=Nc2ccc(O)cc2O)c1 showed a growth of 78.7%.
CC1=NN(c2ccccc2)C(=O)/C1=C\N1CC(=O)NC1=S showed a growth of 98.8%.
Compound CC1(O)CCCCC1O (stereo not drawn) has a growth of 102%.
For CC1(C)/C(=C\CO)C2CCC1C2 (stereo not drawn), the growth was 112%.
Compound CCCCCCCCCCCCCCCCC1CC(=O)OC1=O (stereo not drawn) has a growth of 110%.
Compound S=c1nn[nH]c2ccccc12 has a growth of 93.2%.
NC(=O)NC(=O)c1ccc(Cl)cc1 was tested, and the growth was 105%.
CC1=C(/C=C/C(C)=C/C=C/C(C)=C/CO)C(C)(C)CCC1 was tested, and the growth was 106%.
Work on Cn1cnc2nc(Cl)nc(Cl)c21 yielded a growth of 29.4%.
CC1(C)N=C(N)N=C(N)N1c1ccc(Cl)cc1 gave a growth of 67.4%.
For O=C(/C=C\c1ccc(O)cc1)c1ccccc1, the growth was 97.2%.
Work on CO[C@H]1C[C@@H]2CC[C@@H](C)[C@@](O)(O2)C(=O)C(=O)N2CCCC[C@H]2C(=O)O[C@H]([C@H](C)C[C@@H]2CC[C@@H](O)[C@H](OC)C2)CC(=O)[C@H](C)C=C(C)[C@@H](O)[C@@H](OC)C(=O)[C@H](C)C[C@H](C)/C=C/C=C/C=C1C yielded a growth of 59.3%.
For C/C(O)=C(\C=N\C(N)=S)C(=O)Nc1ccccc1, the growth was 103%.
With CCS(=O)(=O)c1cc(=O)[nH]c(=O)[nH]1 the growth was 96.8%.
With CCCNC(=O)c1ccc(S(N)(=O)=O)cc1 the growth was 101%.
For CC(C)(O)C#CC#CC(C)(C)O, the growth was 98.8%.
With CCC1NC(=O)C(NC(=O)c2ncccc2O)C(C)OC(=O)C(c2ccccc2)NC(=O)C2CC(=O)CCN2C(=O)C(Cc2ccc(N(C)C)cc2)N(C)C(=O)C2CCCN2C1=O (stereo not drawn) (tested in a mixture with another compound) ({Picolinoyl(3-OH)}-T[Abu]P[ξNMePhe(4-NMe2)][ξPip(4-oxo)][Phg]; ester 1-C; configuration not given here) the growth was 47.5%.
With NNc1ccccc1C(=O)O the growth was 98.9%.
Work on [O-][N+](=Nc1cccc(Cl)c1)c1cccc(Cl)c1 yielded a growth of 94.3%.
O=C(O)C(O)c1ccccc1 (stereo not drawn) showed a growth of 103%.
For CC(=O)Nc1ccc(NC(C)=O)c2c1C(=O)c1ccccc1C2=O, the growth was 78.8%.
With COc1cc2c3c(n(C)c(=O)c2cc1OC)-c1cc2c(cc1C3=O)OCO2 the growth was 26.6%.
With CCN(CC)CCCC(C)Nc1ccnc(/C=C/c2ccc(Cl)cc2)c1 (stereo not drawn) the growth was 35.2%.
With O=C1c2ccccc2C(=O)c2c1ccc(C(=O)O)c2[N+](=O)[O-] the growth was 98.8%.
O=[N+]([O-])c1ccccc1N=Nc1ccc(O)cc1O showed a growth of 109%.
O=C1C=C(O)C(=O)C=C1O showed a growth of 97.2%.
Work on N#CCCN(CCCN1CCOCC1)CN1C(=O)c2ccccc2C1=O yielded a growth of 113%.
C/C=C/CC(C)C(O)C1C(=O)NC(CC)C(=O)N(C)CC(=O)N(C)C(CC(C)C)C(=O)NC(C(C)C)C(=O)N(C)C(CC(C)C)C(=O)NC(C)C(=O)NC(C)C(=O)N(C)C(CC(C)C)C(=O)N(C)C(CC(C)C)C(=O)N(C)C(C(C)C)C(=O)N1C (stereo not drawn) was tested, and the growth was 16.8%.
Cc1cc(=O)cc(C)n1-c1ccccc1 was tested, and the growth was 102%.

The compounds below were run on CAKI-1 renal in the same assay as above. Conditions: 10 µM.
CC1=CC(=O)c2ccccc2C1=O was tested, and the growth was 97.5%.
For CCOC(=O)C(O)C(O)C(=O)OCC (stereo not drawn), the growth was 101%.
For Oc1ccc(Cc2ccccc2)c2cccnc12, the growth was -6.16% (active).
CC1CCCC(CC(N)=O)CC1 (stereo not drawn) was tested, and the growth was 93.4%.
Work on COc1cc(C(N)=O)cc(OC)c1OC yielded a growth of 91%.
Cc1ccc(/C(C#N)=C/c2ccc3c(c2)OCO3)cc1 gave a growth of 53.6%.
O=C(O)C(Cc1ccccc1)C(=O)O gave a growth of 102%.
In the case of O=C1N(C[P+](c2ccccc2)(c2ccccc2)c2ccccc2)CCCN1C[P+](c1ccccc1)(c1ccccc1)c1ccccc1, the growth is reported as 89.4%.
In the case of N/N=C(/Cc1ccccc1)NNC(N)=S, the growth is reported as 96.4%.
For COc1ccc(C)cc1OC, the growth was 101%.
O=[N+]([O-])c1cccc(N=Nc2ccc(O)cc2O)c1 was tested, and the growth was 39.1%.
For CC1=NN(c2ccccc2)C(=O)/C1=C\N1CC(=O)NC1=S, the growth was 98%.
In the case of CC1(O)CCCCC1O (stereo not drawn), the growth is reported as 102%.
Compound CC1(C)/C(=C\CO)C2CCC1C2 (stereo not drawn) has a growth of 102%.
CCCCCCCCCCCCCCCCC1CC(=O)OC1=O (stereo not drawn) showed a growth of 97.9%.
In the case of S=c1nn[nH]c2ccccc12, the growth is reported as 98.3%.
Work on NC(=O)NC(=O)c1ccc(Cl)cc1 yielded a growth of 94.1%.
In the case of CC1=C(/C=C/C(C)=C/C=C/C(C)=C/CO)C(C)(C)CCC1, the growth is reported as 88.6%.
With Cn1cnc2nc(Cl)nc(Cl)c21 the growth was -61.6% (active).
Work on CC1(C)N=C(N)N=C(N)N1c1ccc(Cl)cc1 yielded a growth of 99.9%.
Work on O=C(/C=C\c1ccc(O)cc1)c1ccccc1 yielded a growth of 85.1%.
With CO[C@H]1C[C@@H]2CC[C@@H](C)[C@@](O)(O2)C(=O)C(=O)N2CCCC[C@H]2C(=O)O[C@H]([C@H](C)C[C@@H]2CC[C@@H](O)[C@H](OC)C2)CC(=O)[C@H](C)C=C(C)[C@@H](O)[C@@H](OC)C(=O)[C@H](C)C[C@H](C)/C=C/C=C/C=C1C the growth was 52.2%.
C/C(O)=C(\C=N\C(N)=S)C(=O)Nc1ccccc1 was tested, and the growth was 97.8%.
CCS(=O)(=O)c1cc(=O)[nH]c(=O)[nH]1 was tested, and the growth was 88.4%.
CCCNC(=O)c1ccc(S(N)(=O)=O)cc1 gave a growth of 110%.
Work on CC(C)(O)C#CC#CC(C)(C)O yielded a growth of 97.5%.
CCC1NC(=O)C(NC(=O)c2ncccc2O)C(C)OC(=O)C(c2ccccc2)NC(=O)C2CC(=O)CCN2C(=O)C(Cc2ccc(N(C)C)cc2)N(C)C(=O)C2CCCN2C1=O (stereo not drawn) (tested in a mixture with another compound) ({Picolinoyl(3-OH)}-T[Abu]P[ξNMePhe(4-NMe2)][ξPip(4-oxo)][Phg]; ester 1-C; configuration not given here) gave a growth of 50.8%.
NNc1ccccc1C(=O)O showed a growth of 110%.
With [O-][N+](=Nc1cccc(Cl)c1)c1cccc(Cl)c1 the growth was 96.4%.
O=C(O)C(O)c1ccccc1 (stereo not drawn) showed a growth of 96.8%.
In the case of CC(=O)Nc1ccc(NC(C)=O)c2c1C(=O)c1ccccc1C2=O, the growth is reported as 68.6%.
COc1cc2c3c(n(C)c(=O)c2cc1OC)-c1cc2c(cc1C3=O)OCO2 gave a growth of 24.3%.
Compound CCN(CC)CCCC(C)Nc1ccnc(/C=C/c2ccc(Cl)cc2)c1 (stereo not drawn) has a growth of 18.1%.
O=C1c2ccccc2C(=O)c2c1ccc(C(=O)O)c2[N+](=O)[O-] was tested, and the growth was 98.8%.
O=[N+]([O-])c1ccccc1N=Nc1ccc(O)cc1O gave a growth of 95.1%.
With O=C1C=C(O)C(=O)C=C1O the growth was 97.4%.
Compound N#CCCN(CCCN1CCOCC1)CN1C(=O)c2ccccc2C1=O has a growth of 98.6%.
Compound C/C=C/CC(C)C(O)C1C(=O)NC(CC)C(=O)N(C)CC(=O)N(C)C(CC(C)C)C(=O)NC(C(C)C)C(=O)N(C)C(CC(C)C)C(=O)NC(C)C(=O)NC(C)C(=O)N(C)C(CC(C)C)C(=O)N(C)C(CC(C)C)C(=O)N(C)C(C(C)C)C(=O)N1C (stereo not drawn) has a growth of 31%.
Cc1cc(=O)cc(C)n1-c1ccccc1 was tested, and the growth was 95%.
